DAX1 inh-1: DAX1 (NR0B1) inhibitors on StAR promoter, primary screen, cell-based, luminescence, SF-1 (NR5A1), full-length DAX-1; HEK293T StAR-luciferase reporter, SF-1/DAX-1 repression relief; inhibition, % at 6.8 µM; 370,000 tested, 1.1% active;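 active = inhibition above the mean over all tested compounds plus 3 SD, cut at about 3.6% in these data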;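 note: 0% = DAX-1 cells with DMSO and 100% = cells lacking DAX-1 with DMSO; higher inhibition means more luminescence from relief of DAX-1 repression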
hgDAF12 agonist: H. glycines DAF-12 receptor agonists, primary screen, cell-based, luminescence, HEK293, GAL4 fusion, UAS-luciferase; 370,000 tested, 1.8% active; HEK293 GAL4-hgDAF12 UAS-luciferase reporter, agonist luminescence; normalized to butyrate control; activation, % at 6.8 µM; Nuclear hormone receptor DAF-12 (Heterodera glycines), GAL4 fusion;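 active = activation above a cutoff set at the mean of all screened compounds plus 3 SD, cut at about 10% in these data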;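 note: 0% = DMSO wells and 100% = sodium butyrate wells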
ssDAF-12 act: S. stercoralis DAF-12 nuclear receptor activators, primary screen, cell-based, luminescence, HEK293, GRIP1 co-expression, lit1-tk-luc. 370,000 tested, 1% active. HEK293 ssDAF-12/GRIP1 lit1-tk-luc reporter; % of 3 µM dafachronic acid response. activation, % at 6.8 µM;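 active = activation above the mean over all tested compounds plus 3 SD, cut at about 0.9% in these data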;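 note: 0% = DMSO-only wells and 100% = 3 µM delta7-dafachronic acid wells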
hcDAF-12 act: H. contortus DAF-12 nuclear receptor activators, primary screen, cell-based, luminescence, HEK293, lit1-tk-luc reporter. HEK293 hcDAF-12 lit1-tk-luc reporter; 0% DMSO, 100% Δ7-dafachronic acid. activation, % at 6.8 µM. 370,000 tested, 1.4% active. AID 652067, 2013;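 active = activation above the mean of all tested compounds plus 3 SD, cut at about 5.5% in these data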;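 note: 100% = response to 3 µM Δ7-dafachronic acid high control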
DAX1 inh-2: DAX1 (NR0B1) inhibitors, primary screen, cell-based, HEK293, Gal4-DAX1, luciferase luminescence; HEK293 Gal4-DAX1 luciferase reporter; inhibition, % at 6.75 µM; 340,000 tested, 0.99% active;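 active = inhibition above the mean over all tested compounds plus 3 SD, cut at about 4.2% in these data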;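 note: 0% = DAX1-transfected cells with DMSO and 100% = empty-vector control cells with DMSO; inhibition shows as a rise in luminescence from relieved DAX1 repression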
Target sequence (P51843 207-470 limits assumed): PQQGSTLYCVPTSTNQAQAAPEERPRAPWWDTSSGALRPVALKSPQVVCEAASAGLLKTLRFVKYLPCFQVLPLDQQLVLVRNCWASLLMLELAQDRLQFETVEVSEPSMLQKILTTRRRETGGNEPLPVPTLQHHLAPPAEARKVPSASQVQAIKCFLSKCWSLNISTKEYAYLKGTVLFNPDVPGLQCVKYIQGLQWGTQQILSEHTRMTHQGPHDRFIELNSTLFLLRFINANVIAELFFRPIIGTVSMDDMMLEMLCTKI
FXN GAA850 act: FXN promoter activators, primary screen, cell-based, luciferase luminescence, HEK293 lucGAA850. HEK293 lucGAA850 FXN promoter luciferase reporter, 24 h; percent of 10 µM SAHA response. activation, % at 6 µM. 360,000 tested, 0.56% active. AID 540364, 2011;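 active = activation above the average of all compounds screened plus 3 SD, cutoff fixed separately per campaign, cut at about 7.5% in these data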;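 note: 0% = DMSO wells and 100% = 10 µM SAHA wells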
The depositor's hits bear a star; · = no result given. Most compounds without a hit are left out; they make up all but 4.5% or so of the library.

SMILES | DAX1 inh-1 | hgDAF12 agonist | ssDAF-12 act | hcDAF-12 act | DAX1 inh-2 | FXN GAA850 act
O=C(NCc1ccccc1)C(c1ccccc1)n1c(=O)c(-c2cc3ccccc3[nH]2)nc2ccccc21 (stereo not drawn) | 2.1 | 4.1 | 0.3 | 3.5 | · | ·
Cc1ccc(NC(=S)NNC(=O)CSc2nnc(SCc3cccc4ccccc34)s2)cc1 | 0.4 | 2.2 | -1.4 | -2.9 | · | ·
CCCn1c(-c2cccc([N+](=O)[O-])c2)nc2c1c(=O)[nH]c(=O)n2Cc1ccccc1 | -0.9 | -0.1 | -1.0 | -0.3 | 6.4* | 3.3
CCOC(=O)N1C(=O)C[C@](Sc2ccc(OC)cc2)(C(=O)N2CCCC2)[C@H]1c1ccc(OC)cc1 | -2.0 | 1.8 | -1.1 | -0.1 | · | ·
O=C(Nc1nc(-c2ccc(Cl)s2)cs1)c1ccco1 | 1.0 | 11.5* | -1.2 | 0.9 | 3.1 | 2.5
CC1OC(Nc2cccc3ccccc23)C(O)C(O)C1O (stereo not drawn) | -1.6 | 1.9 | 1.8* | 2.3 | -0.9 | 0.3
CN(CCCOC(=O)c1cc2ccccc2o1)C1CN(Cc2cn(Cc3ccccc3C(F)(F)F)nn2)S(=O)(=O)C1 (stereo not drawn) | -0.4 | -0.5 | -1.3 | 1.8 | · | ·
COc1ccc2c3c([nH]c2c1)[C@]1(CCNC=O)Nc2ccccc2C1=NCC3 | · | 2.4 | -0.5 | 5.5 | · | ·
Cc1ccc(/C=N/OC(=O)c2c(C)noc2-c2snnc2C)cc1 | 0.2 | 0.4 | -1.4 | 0.0 | 5.7* | 0.4
FC(F)(F)c1ccccc1CN1CCCc2nc(-c3ccc(Br)cc3)ccc21 | 2.5 | 6.9 | 2.6* | -0.4 | · | ·
COC(=O)c1cnn(-c2nc3c(C)cccc3s2)c1C | -0.3 | 2.3 | 0.4 | 5.9* | 0.6 | 0.0
O=C(Nc1ccc(O)c(-c2nc3ccccc3s2)c1)C1=COCCO1 | 0.9 | 3.2 | -1.0 | 0.6 | -0.2 | 1.1
CSc1sc(C(=O)NN)c2c1C1(CCC2)SCCS1 | 0.0 | 1.0 | -0.7 | 0.8 | 5.8* | 2.7
Nc1c(C(=O)Nc2ccc3c(c2)OCCO3)nnn1Cc1ccc(F)cc1 | 4.2* | 8.8 | 0.0 | 2.5 | -0.1 | 2.5
O=C(O)C1C2CCC(C2)C1C(=O)Nc1ccccc1 (stereo not drawn) | 0.2 | -1.0 | -0.9 | -0.1 | 4.3* | 2.0
C/C(Cn1cnc([N+](=O)[O-])n1)=N\NC(=O)c1ccccc1 | 2.1 | 6.2 | -0.7 | 1.3 | 4.3* | 4.3
COc1cccc(CC(=O)n2nc(N)c3cc4ccc(OC)cc4nc32)c1 | 2.2 | -1.4 | 0.0 | -1.1 | 2.2 | -5.4
NC(Cc1ccc(C(F)(F)F)cc1)c1csc(Nc2ccc(C(=O)NCc3ccco3)cn2)n1 (stereo not drawn) | 0.0 | -2.0 | -1.5 | 0.2 | · | 0.3
COC(=O)c1oc2ccccc2c1NC(=O)c1ccccc1O | -0.9 | -1.2 | -0.6 | -0.1 | -0.2 | 0.5
CS(=O)(=NS(=O)(=O)c1ccc(Cl)cc1)c1ccccc1 (stereo not drawn) | -0.1 | 2.5 | -2.0 | -0.3 | 4.3* | -0.7
Cc1nnc(C)n1N=Cc1ccc(Cl)c([N+](=O)[O-])c1 | 0.1 | -2.0 | -0.9 | -0.1 | · | ·
O=c1oc2ccc3ccccc3c2cc1-c1nnc(-c2ccccc2)o1 | 0.7 | 5.3 | -1.0 | 0.7 | 0.5 | 5.2
Cc1cccnc1NC(=O)c1ccc2c(c1)NC(=O)C(C)S2 (stereo not drawn) | 1.9 | 5.7 | -0.8 | -1.2 | 1.4 | 0.8
COc1ccc2oc(C(=O)NN3C(C)CCCC3C)c(C)c2c1 (stereo not drawn) | 0.6 | -4.4 | -1.8 | -1.4 | 0.4 | -0.3
COc1ncnc2c1cnn2-c1ccccc1 | -0.5 | 1.6 | -0.6 | -0.8 | 0.6 | 1.9
O=C(O)c1nn(-c2cccc(Cl)c2)c(=O)cc1O | -0.2 | 1.3 | 1.2* | 4.5 | -1.5 | 1.3
COC(=O)Cn1c(CCC(=O)O)ccc1-c1ccccc1 | 0.6 | -0.4 | -1.1 | -2.1 | 5.2* | 1.7

Source: PubChem BioAssay (The Scripps Research Institute Molecular Screening Center)
